Bioassay records from PubChem.
Only some compounds are listed: those with a hit (about 2.1% of all), similar ones and a draw of the others.
DAT uptake mod: human DAT dopamine uptake with cocaine, either direction | Q01959 | LLC-PK1 hDAT cells, [14C]-dopamine uptake with cocaine IC80; actives deviate in either direction | B-score at 10 µM | 1.3% of 110,000 active | AID 449768;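 active = Z score or B-score, a plate-position-corrected score, falls beyond the plate's 99.7% confidence bounds, in either direction; inactive = both scores lie inside the 99.7% bounds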;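 also: scored against the spread of the other compound wells on the same plate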
S1P2 ag: activates the human S1P2 receptor; S1P2-expressing cell line, agonist reporter read-out; activation, % at 4.5 µM; 0.46% of 97,000 active; AID 729; in the data active = activation above about 16%;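 also: 0% = vehicle low control and 100% = maximal reference agonist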
GALR2 agonist: agonists of human galanin receptor 2 (GALR2); O43603; GALR2-expressing cells, agonist activation read-out; activation, % (no concentration beside the values); 0.48% of 140,000 active; in the data active = activation above about 5%, passing the limit was not always enough;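 also: 0% = vehicle buffer wells and 100% = reference agonist at full effect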
S1P2 blocker: antagonists of human S1P2 receptor; O95136; cell-based S1P2 antagonist assay, inhibition at 5 uM; inhibition, % at 5 µM; 0.21% of 97,000 active; AID 736; in the data active = inhibition above about 45%;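 also: CRE beta-lactamase reporter cells expressing human S1P2 stimulated with S1P; 0% = agonist at EC80 alone and 100% = agonist plus reference antagonist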
GALR2 antag: blocks the human galanin receptor 2; inhibition, % at 4 µM; 0.39% of 140,000 active; AID 828; O43603; GALR2-expressing cells, antagonist mode;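 also: cells stimulated with galanin 1-16 at roughly its EC80; 0% = agonist challenge control and 100% = basal control without agonist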
GALR2 ant conf: GALR2 (human) antagonism confirmed; shares compounds with GALR2 antag; GALR2-expressing cells, antagonist mode, inhibition; inhibition, % at 4 µM; 60% of 480 active; AID 866;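 also: cells stimulated with galanin at about its EC80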
BLA inhib ctr: beta-lactamase inhibition, GALR2 counterscreen; shares compounds with GALR2 antag; CHO NFAT-BLA reporter, beta-lactamase FRET, thapsigargin-stimulated; inhibition, % at 4.2 µM; 36% of 480 active; AID 867;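 active = inhibition above the mean inhibition across tested compounds plus 3 SD, cut at about 27% in these data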;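 also: 0% = 500 nM thapsigargin stimulated wells and 100% = unstimulated BSA only wells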
* marks the source's active call; other numbers are inactive results; · = no result given. Rule as the data show it, unless noted: active = inhibition above about 27%; inactive = the rest.

SMILES | DAT uptake mod | S1P2 ag | GALR2 agonist | S1P2 blocker | GALR2 antag | GALR2 ant conf | BLA inhib ctr
CC(C)N1C(=O)S/C(=C/c2cccnc2)C1=O | -1.53 | -6.9 | -2.1 | 20.9 | 8.3 | · | ·
COc1cccc(CN2C(=O)c3cccc(N)c3C2=O)c1 | · | · | 1.9 | · | 31.4* | 7.7 | 12.3
Cn1c2c(c(=O)n(C)c1=O)C(C(F)(F)F)(C(F)(F)F)N=C(c1ccc(Cl)cc1)N2 | -3.08* | -7.9 | -0.9 | 85.6* | 67.8* | 72.5* | 58.0*
COc1cc2nc(C)sc2cc1SC | 0.586 | · | -1.4 | · | 27.0* | 8.1 | 4.5
COc1ccccc1C1CC(c2cccs2)=Nc2ccccc2S1 (configuration not stated) | -0.659 | -1.9 | 4.9 | 2.3 | 7.9 | · | ·
